Common to all, as to test: DAPPL (digital affinity profiling via proximity ligation, sequencing); 10 mM Tris-HCl pH 7.5, 50 mM NaCl, 1 mM DTT, 4% glycerol, room temperature, 30 min; GST-TFs on glutathione beads, 16-mer random dsDNA library, 0.1% formaldehyde crosslink after washing; high values mean tight binding
What all share (conditions): protein: recombinant; tags: N-terminal GST; dsDNA, one strand shown

Experiment [1] deals with T1, FLI1 (Homo sapiens, UniProt Q01543 1-452).
T1 sequence: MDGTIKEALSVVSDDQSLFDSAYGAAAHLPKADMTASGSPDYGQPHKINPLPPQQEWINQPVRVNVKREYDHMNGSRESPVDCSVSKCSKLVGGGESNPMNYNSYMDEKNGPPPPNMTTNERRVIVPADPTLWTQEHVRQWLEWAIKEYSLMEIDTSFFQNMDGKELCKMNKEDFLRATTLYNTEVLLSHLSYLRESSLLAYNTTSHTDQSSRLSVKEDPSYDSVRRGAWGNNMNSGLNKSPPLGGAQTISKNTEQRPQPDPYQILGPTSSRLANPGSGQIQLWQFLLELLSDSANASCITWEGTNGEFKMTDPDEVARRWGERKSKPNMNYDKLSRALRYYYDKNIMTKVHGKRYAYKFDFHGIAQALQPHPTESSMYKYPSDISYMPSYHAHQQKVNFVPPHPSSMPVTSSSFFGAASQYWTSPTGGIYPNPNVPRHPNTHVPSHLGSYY
The procedure, abridged: (§1)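 Each value of binding signal is a hexamer's read frequency for a factor divided by the same hexamer's frequency in the tag-only sample. Barcoded, bead-captured GST fusions of human transcription factors made in yeast were pooled with that sample and incubated with 200 nmole of a random double-stranded 16-mer DNA library in Tris/NaCl/DTT/glycerol buffer at room temperature for 30 min. Washing, 0.1% formaldehyde crosslinking, proximity ligation, PCR and Illumina NextSeq500 sequencing followed.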

For experiment [2], the target named is T2, ELK1 (Homo sapiens, UniProt P19419 1-428).
T2 sequence: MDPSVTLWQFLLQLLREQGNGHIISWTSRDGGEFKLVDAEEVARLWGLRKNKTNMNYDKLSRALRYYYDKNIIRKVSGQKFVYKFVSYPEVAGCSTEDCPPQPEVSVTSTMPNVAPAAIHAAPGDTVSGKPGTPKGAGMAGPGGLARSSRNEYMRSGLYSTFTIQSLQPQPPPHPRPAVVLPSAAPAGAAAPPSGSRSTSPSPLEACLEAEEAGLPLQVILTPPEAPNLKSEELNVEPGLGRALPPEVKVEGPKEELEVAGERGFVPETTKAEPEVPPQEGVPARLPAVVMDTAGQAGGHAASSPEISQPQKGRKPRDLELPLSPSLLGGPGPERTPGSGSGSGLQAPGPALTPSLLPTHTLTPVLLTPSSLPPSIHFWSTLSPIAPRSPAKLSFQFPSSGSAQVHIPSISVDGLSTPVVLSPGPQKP
In outline:
as §1

The target of experiment [3] is T3, GABPA (Homo sapiens, UniProt Q06546 1-454).
T3 sequence: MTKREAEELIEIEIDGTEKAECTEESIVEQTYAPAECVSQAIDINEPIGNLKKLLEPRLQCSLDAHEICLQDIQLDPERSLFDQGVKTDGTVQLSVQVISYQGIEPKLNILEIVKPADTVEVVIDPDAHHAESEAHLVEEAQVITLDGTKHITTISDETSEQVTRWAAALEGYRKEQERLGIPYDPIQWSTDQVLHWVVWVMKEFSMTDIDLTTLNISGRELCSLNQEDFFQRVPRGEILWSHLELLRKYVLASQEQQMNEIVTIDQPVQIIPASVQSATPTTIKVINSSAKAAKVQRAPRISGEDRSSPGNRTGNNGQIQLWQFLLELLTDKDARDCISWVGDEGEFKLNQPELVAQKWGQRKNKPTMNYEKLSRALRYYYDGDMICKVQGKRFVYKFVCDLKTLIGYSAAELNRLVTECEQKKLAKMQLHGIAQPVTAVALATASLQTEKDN
In outline:
as §1

Experiment [4] has as its target T4, ERG (Homo sapiens, UniProt P11308 1-479).
T4 sequence: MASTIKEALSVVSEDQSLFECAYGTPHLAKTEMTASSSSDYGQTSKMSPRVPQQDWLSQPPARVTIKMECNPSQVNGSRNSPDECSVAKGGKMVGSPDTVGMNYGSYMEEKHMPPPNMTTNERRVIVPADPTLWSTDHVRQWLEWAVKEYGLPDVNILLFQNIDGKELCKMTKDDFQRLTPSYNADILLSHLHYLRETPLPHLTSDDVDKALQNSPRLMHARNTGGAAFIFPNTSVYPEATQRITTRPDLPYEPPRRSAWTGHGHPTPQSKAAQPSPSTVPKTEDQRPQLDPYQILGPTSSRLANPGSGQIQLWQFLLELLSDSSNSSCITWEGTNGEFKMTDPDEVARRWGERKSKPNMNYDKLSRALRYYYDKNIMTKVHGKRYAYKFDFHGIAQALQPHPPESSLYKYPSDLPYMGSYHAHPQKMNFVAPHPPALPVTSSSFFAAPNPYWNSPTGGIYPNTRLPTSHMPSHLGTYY
The procedure, abridged: as §1

The target in experiment [5] is ELF1 (Homo sapiens, UniProt P32519 1-619). In outline:
as §1

In experiment [6] the target is T5, EHF (Homo sapiens, UniProt Q9NZC4 1-300).
T5 sequence: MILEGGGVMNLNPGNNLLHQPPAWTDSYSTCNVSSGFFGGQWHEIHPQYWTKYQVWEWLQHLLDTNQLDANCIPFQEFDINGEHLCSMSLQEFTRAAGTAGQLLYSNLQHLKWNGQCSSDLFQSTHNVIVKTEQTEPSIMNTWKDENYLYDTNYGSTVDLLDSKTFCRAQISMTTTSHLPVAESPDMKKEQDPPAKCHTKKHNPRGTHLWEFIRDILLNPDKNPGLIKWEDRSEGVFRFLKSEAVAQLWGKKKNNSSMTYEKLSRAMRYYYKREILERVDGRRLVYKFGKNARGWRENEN
In outline: as §1

The target in experiment [7] is SPI1 (Homo sapiens, UniProt P17947 1-270). The procedure, abridged: as §1
Experiment [8] has as its target SPIB (Homo sapiens, UniProt Q01892 1-262). In outline:
as §1

Experiment [9] has as its target T6, ELK3 (Homo sapiens, UniProt P41970 1-407).
T6 sequence: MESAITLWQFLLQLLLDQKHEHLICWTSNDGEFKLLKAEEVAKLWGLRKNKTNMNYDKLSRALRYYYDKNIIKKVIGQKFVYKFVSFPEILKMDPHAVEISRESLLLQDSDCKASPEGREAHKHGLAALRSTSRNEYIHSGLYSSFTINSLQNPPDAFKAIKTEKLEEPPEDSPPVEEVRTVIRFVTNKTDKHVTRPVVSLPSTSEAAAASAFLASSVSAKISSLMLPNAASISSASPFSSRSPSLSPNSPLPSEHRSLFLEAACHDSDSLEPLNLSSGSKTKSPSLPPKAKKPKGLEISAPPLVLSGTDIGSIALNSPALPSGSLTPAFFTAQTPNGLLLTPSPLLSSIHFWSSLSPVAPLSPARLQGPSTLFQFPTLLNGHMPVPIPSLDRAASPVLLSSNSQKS
In outline: as §1

In experiment [10] the target is T7, FEV (Homo sapiens, UniProt Q99581 1-238).
T7 sequence: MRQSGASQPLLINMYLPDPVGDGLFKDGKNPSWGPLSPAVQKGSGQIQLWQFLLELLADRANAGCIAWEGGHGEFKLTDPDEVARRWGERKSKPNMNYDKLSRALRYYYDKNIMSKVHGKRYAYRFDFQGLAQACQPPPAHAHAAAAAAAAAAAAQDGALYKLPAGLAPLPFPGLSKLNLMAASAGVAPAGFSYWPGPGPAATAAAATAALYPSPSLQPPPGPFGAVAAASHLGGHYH
The procedure, abridged:
as §1

Experiment [11] has as its target ETV5 (Homo sapiens, UniProt P41161 1-510). In outline: as §1
Experiment [12] has as its target T8, SPIC (Homo sapiens, UniProt Q8N5J4 1-248).
T8 sequence: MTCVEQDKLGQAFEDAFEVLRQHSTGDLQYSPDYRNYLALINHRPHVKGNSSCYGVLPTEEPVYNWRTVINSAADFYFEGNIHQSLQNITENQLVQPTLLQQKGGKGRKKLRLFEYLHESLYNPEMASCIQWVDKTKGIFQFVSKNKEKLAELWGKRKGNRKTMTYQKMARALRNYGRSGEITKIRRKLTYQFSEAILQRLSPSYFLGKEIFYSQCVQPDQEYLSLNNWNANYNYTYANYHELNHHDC
In outline:
as §1

The target of experiment [13] is ELF4 (Homo sapiens, UniProt Q99607 1-663). In outline: as §1
For experiment [14], the target named is T9, ELK4 (Homo sapiens, UniProt P28324-2 1-405).
T9 sequence: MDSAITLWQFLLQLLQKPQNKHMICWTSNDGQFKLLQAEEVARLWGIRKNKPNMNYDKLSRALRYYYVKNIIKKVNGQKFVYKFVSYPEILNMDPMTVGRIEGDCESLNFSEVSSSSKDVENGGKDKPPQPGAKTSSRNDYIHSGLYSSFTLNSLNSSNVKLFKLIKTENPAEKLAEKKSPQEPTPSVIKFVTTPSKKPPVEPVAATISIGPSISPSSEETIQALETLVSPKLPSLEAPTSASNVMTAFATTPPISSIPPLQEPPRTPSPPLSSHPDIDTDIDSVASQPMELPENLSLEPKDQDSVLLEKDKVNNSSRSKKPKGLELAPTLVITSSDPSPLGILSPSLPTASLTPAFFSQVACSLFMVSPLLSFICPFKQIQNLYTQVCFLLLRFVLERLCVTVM
The procedure, abridged: as §1

In experiment [15] the target is T10, ETV2 (Homo sapiens, UniProt O00321 1-342).
T10 sequence: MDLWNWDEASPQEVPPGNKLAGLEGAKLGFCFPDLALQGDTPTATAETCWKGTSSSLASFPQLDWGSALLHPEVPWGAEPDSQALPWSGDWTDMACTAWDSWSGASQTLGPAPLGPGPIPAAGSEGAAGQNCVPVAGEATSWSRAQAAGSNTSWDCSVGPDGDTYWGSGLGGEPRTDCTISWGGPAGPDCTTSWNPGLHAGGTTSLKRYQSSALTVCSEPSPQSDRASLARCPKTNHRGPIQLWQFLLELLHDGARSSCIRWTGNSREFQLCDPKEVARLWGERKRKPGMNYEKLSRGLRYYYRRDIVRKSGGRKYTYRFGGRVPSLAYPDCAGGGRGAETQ
In outline: as §1

Experiment [16] addresses T11, ELF3 (Homo sapiens, UniProt P78545 1-371).
T11 sequence: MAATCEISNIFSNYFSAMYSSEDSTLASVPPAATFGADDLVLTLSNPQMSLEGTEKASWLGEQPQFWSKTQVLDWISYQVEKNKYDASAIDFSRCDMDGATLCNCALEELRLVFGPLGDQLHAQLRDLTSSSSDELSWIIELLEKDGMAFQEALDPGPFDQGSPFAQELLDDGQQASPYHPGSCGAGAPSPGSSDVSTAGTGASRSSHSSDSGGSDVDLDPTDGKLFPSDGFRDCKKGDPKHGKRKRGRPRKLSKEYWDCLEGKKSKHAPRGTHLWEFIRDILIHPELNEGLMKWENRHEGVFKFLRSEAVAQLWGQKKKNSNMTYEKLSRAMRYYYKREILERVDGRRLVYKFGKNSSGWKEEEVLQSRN
In outline: as §1

Experiment [17] deals with ETV1 (Homo sapiens, UniProt P50549 1-477). In outline:
as §1

ELF1, sequence (P32519 whole entry): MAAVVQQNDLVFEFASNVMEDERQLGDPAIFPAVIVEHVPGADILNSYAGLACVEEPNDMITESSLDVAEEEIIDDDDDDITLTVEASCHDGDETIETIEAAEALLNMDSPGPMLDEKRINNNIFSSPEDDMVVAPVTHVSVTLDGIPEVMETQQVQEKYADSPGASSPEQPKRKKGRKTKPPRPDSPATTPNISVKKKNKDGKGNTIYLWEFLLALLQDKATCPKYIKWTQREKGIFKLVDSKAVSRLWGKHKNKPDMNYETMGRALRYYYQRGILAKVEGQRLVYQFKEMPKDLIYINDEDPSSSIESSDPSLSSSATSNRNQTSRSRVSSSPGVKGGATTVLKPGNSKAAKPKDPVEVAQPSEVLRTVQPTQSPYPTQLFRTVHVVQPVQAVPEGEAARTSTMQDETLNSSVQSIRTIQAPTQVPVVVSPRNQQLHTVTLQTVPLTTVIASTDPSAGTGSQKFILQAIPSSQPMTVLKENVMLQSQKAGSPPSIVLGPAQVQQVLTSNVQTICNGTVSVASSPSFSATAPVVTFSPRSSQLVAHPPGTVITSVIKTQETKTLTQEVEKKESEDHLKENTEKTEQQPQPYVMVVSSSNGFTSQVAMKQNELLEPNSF
ETV5, sequence (P41161 whole entry): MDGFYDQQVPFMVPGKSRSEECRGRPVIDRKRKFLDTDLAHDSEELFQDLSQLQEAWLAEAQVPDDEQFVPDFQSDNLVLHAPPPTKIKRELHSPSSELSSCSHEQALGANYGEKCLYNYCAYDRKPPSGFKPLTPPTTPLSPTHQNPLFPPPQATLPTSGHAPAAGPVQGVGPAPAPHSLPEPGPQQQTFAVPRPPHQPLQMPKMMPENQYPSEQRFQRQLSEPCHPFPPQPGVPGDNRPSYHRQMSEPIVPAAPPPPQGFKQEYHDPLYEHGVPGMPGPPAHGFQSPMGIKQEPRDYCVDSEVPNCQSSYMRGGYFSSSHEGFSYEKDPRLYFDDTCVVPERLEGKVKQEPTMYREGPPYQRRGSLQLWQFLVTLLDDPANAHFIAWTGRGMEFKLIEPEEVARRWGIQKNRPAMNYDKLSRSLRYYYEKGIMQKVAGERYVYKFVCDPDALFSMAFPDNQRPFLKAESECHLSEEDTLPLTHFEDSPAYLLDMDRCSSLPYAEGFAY
ELF4, sequence (Q99607 whole entry): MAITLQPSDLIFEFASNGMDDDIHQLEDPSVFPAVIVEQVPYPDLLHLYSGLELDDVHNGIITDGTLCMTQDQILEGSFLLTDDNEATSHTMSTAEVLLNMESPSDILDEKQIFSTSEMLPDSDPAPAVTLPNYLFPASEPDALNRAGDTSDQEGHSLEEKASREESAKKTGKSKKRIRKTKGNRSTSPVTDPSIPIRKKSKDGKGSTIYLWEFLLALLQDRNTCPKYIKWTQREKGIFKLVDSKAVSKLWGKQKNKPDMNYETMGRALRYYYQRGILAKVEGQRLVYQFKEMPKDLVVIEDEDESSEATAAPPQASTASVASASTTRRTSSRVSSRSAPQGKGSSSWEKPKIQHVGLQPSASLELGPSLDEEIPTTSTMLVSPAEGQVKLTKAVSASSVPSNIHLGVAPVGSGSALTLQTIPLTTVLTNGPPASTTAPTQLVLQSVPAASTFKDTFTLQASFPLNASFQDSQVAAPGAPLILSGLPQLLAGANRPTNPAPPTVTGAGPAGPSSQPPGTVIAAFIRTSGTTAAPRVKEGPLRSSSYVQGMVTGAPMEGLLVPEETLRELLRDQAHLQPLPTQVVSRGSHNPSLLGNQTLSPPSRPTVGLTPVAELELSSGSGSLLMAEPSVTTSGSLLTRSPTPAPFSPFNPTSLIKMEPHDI
SPIB, sequence (Q01892 whole entry): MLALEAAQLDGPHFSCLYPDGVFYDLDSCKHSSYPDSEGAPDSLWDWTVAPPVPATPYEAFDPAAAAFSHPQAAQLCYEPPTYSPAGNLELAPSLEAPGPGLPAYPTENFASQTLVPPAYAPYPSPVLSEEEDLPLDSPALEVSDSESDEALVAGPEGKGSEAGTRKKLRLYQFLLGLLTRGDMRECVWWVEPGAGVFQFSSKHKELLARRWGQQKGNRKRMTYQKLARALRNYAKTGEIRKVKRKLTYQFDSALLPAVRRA
ETV1, sequence (P50549 whole entry): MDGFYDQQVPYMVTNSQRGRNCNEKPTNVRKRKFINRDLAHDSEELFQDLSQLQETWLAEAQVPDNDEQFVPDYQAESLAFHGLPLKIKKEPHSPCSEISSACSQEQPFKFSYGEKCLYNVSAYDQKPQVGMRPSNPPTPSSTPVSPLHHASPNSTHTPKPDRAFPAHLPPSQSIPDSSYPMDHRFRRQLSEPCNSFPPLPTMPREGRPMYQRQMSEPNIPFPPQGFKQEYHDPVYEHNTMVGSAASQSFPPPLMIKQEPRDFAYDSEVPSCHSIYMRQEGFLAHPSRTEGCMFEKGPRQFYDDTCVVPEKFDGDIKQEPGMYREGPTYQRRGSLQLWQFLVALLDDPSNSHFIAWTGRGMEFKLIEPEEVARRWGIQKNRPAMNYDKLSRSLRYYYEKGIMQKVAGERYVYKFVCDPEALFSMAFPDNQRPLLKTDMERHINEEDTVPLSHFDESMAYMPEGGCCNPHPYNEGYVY

For the sequence TGCCCT, the binding signal is 1.21 fold enrichment (6-mer frequency, TF over GST control) in experiment [1]; 1.25 fold enrichment (6-mer frequency, TF over GST control) in experiment [2]; 1.21 fold enrichment (6-mer frequency, TF over GST control) in experiment [3]; 1.09 fold enrichment (6-mer frequency, TF over GST control) in [4]; 1.25 fold enrichment (6-mer frequency, TF over GST control) in [5]; 1.12 fold enrichment (6-mer frequency, TF over GST control) in experiment [6]. In addition, the binding signal was 1.15 fold enrichment (6-mer frequency, TF over GST control) in experiment [7]; 1.16 fold enrichment (6-mer frequency, TF over GST control) in experiment [8]; 1.07 fold enrichment (6-mer frequency, TF over GST control) in [9]; 1.18 fold enrichment (6-mer frequency, TF over GST control) in experiment [10]; 1.11 fold enrichment (6-mer frequency, TF over GST control) in experiment [11]; 1.2 fold enrichment (6-mer frequency, TF over GST control) in experiment [12]. Further, the binding signal is 1.12 fold enrichment (6-mer frequency, TF over GST control) in experiment [13]; 1.25 fold enrichment (6-mer frequency, TF over GST control) in experiment [14]; 1.13 fold enrichment (6-mer frequency, TF over GST control) in experiment [15]; 1.27 fold enrichment (6-mer frequency, TF over GST control) in experiment [16]; 1.08 fold enrichment (6-mer frequency, TF over GST control) in experiment [17].

For ACTACA, the binding signal in [1] is 1.32 fold enrichment (6-mer frequency, TF over GST control); in experiment [2], 1.21 fold enrichment (6-mer frequency, TF over GST control); in [3], 1.32 fold enrichment (6-mer frequency, TF over GST control); in experiment [4], 1.16 fold enrichment (6-mer frequency, TF over GST control); in [5], 1.19 fold enrichment (6-mer frequency, TF over GST control); in experiment [6], 1.15 fold enrichment (6-mer frequency, TF over GST control). In addition, the binding signal is 1.13 fold enrichment (6-mer frequency, TF over GST control) in [7]; 1.28 fold enrichment (6-mer frequency, TF over GST control) in experiment [8]; 1.11 fold enrichment (6-mer frequency, TF over GST control) in experiment [9]; 1.17 fold enrichment (6-mer frequency, TF over GST control) in experiment [10]; 1.24 fold enrichment (6-mer frequency, TF over GST control) in experiment [11]; 1.06 fold enrichment (6-mer frequency, TF over GST control) in [12]. Moreover, the binding signal in experiment [13] was 1.16 fold enrichment (6-mer frequency, TF over GST control); in experiment [14], 1.07 fold enrichment (6-mer frequency, TF over GST control); in [15], 1.11 fold enrichment (6-mer frequency, TF over GST control); in [16], 1.04 fold enrichment (6-mer frequency, TF over GST control); in experiment [17], 1.22 fold enrichment (6-mer frequency, TF over GST control).

The record behind these values is article PMC7862700, “An all-to-all approach to the identification of sequence-specific readers for epigenetic DNA modifications on cytosine”.
